Screening data (PubChem BioAssay)
Sampled rows, rich in hits. Any-hit rate of the full collection: about 15%.
DT40 TDP1 no CPT: qHTS for Inhibitors of human tyrosyl-DNA phosphodiesterase 1 (TDP1): qHTS in cells in absence of CPT; DT40 Tdp1-/- hTDP1 cells, no CPT, ATP luminescence, 48 h; Potency, µM (series often up to 46.2 µM), most hits filed as inhibitors; 420,000 tested, 15% active; note: nearly all actives have a fitted effect of over 55% in size
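Cells were dispensed at 400 per well, compounds added by pin tool, plates incubated ≥48 hr at 37 °C, then CellTiter-Glo added for 30 min at room temperature before luminescence reading. Line: DT40 Tdp1-/- complemented with hTDP1; camptothecin omitted.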
Gal4-VP16 FLuc: counter-screen for ROR gamma inhibitors: Gal4-VP16 reporter; Drosophila S2 Gal4-VP16 UAS-luciferase, luminescence, 20 h; Potency, µM (top dose mostly 53.6 µM), usual class: inhibitors; 310,000 tested, 3.5% active;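 note: Gal4-VP16 expression switched on by copper sulfate through the metallothionein promoter; nearly all actives have a fitted effect of over 50% in size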
12-LOX inh: inhibitors of human 12S-lipoxygenase ALOX12; 580,000 tested, 1.1% active; Potency, µM (highest dose often 108 µM), most hits filed as inhibitors; purified 12hLO, xylenol orange hydroperoxide absorbance; P18054
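Purified human 12hLO (150 nM final) in 25 mM Hepes, 0.01% Triton X-100, pH 7.0 was preincubated 15 min at room temperature with compound. Then 40 uM arachidonic acid was added, 30 min. Hydroperoxide was read by Fe-XO absorbance ratio 573/405 nm.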
TDP1 cell CPT: growth inhibition of DT40 Tdp1-/-;hTDP1 cells with camptothecin (screen for TDP1 inhibitors); chicken DT40 Tdp1-/-;hTDP1 cells + 20 nM CPT, ATP luminescence, 48 h; AID 686979; Potency, µM (series often up to 46.2 µM), most hits filed as inhibitors; 420,000 tested, 12% active; note: nearly all actives have a fitted effect of over 55% in size
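Cell growth measured by CellTiter-Glo luminescence after a minimum 48 h, 37 C compound exposure with 20 nM CPT in Tdp1-knockout DT40 cells stably expressing hTDP1, seeded 400/well; qHTS titration format.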
RORgamma inh: ROR gamma (mouse) transcription inhibition | P51450 | Drosophila S2 Gal4-RORgamma UAS-luciferase reporter, 20 h | Potency, µM (top dose mostly 53.6 µM), hits mostly inhibitors | 310,000 tested, 5.4% active; note: nearly all actives have a fitted effect of over 60% in size
Target sequence (P51450 whole entry, looked up, the tested form may be a part): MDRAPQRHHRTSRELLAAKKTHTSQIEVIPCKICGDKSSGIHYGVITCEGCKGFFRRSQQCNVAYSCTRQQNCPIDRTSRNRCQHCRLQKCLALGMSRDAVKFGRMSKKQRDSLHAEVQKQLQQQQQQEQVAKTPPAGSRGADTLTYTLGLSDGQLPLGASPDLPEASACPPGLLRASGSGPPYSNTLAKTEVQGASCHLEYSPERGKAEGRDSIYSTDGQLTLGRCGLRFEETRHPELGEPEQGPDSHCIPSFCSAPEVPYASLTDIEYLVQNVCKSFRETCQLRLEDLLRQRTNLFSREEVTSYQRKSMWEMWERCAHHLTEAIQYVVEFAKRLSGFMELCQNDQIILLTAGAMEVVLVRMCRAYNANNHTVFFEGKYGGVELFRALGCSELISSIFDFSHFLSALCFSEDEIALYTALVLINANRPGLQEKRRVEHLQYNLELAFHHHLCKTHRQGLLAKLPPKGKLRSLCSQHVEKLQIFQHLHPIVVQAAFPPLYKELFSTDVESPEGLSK
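Drosophila S2 cells stably expressing Gal4-DBD/mouse RORγ fusion under metallothionein promoter plus UAS-luciferase; compound 1 h, then 700 uM CuSO4 induction for 20 h at ambient temperature; inhibition read as reduced luminescence.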
ELG1 DNA repair: blocks ELG1-dependent DNA repair in HEK293T cells; HEK293T ELG1-luciferase reporter, luminescence, 16 h; DNA damage induced by 5-fluorouridine; Potency, µM (series often up to 46.1 µM), usual class: inhibitors; 330,000 tested, 2.3% active; note: nearly all actives have a fitted effect of over 55% in size
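Luminescence from the luciferase reporter, measured 30 min after ONE-Glo reagent at room temperature, was the read-out. Beforehand, 2,000 cells per well were exposed for 16 hr at 37 °C to 5-fluorouridine together with compound or vehicle.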
A number is an active result; – = inactive; ? = inconclusive; · = not tested or not shown; [ ] = remark or other dose. Calls come from the whole dose curve; as a rule, active = well fitted curve in the direction sought with a large enough effect; inconclusive = small, poorly fitted or top-dose-only effect, or another doubt; inactive = no such curve, though single readings can be large; an effect the other way counts as inactive or inconclusive.

SMILES	DT40 TDP1 no CPT	Gal4-VP16 FLuc	12-LOX inh	TDP1 cell CPT	RORgamma inh	ELG1 DNA repair
O=C(Nc1cccc(CN2CCOC2=O)c1)N1CCCCCCC1	·	·	–	·	·	·
COc1ccc(C(=O)N[C@H]2CO[C@H]3[C@@H]2OC[C@H]3OCC(N)=O)cc1	·	·	–	·	·	·
CC(=O)Nc1cccc(NC(=O)Nc2ccc(C)c(Cl)c2)c1	–	–	–	–	?	?
CCOC(=O)c1c(C)[nH]c(C)c1S(=O)(=O)N(C)CC(=O)N1CCN(c2ccccc2OC)CC1	?	·	–	18µM	·	·
CCn1c(SCc2nc(-c3cccs3)oc2C)nnc1C1CC1	·	·	–	·	·	·
CC(=O)Nc1nc(C2COc3ccccc3O2)cs1 (centres undefined)	–	–[0.365 µM]	–	–	13µM	?
Cc1ccn2c(NC3CCCCC3)c(C(C)C)nc2c1	–	–	?	–	–	–
CNS(=O)(=O)Cc1ccccc1CNC(=O)c1cc(F)cc(F)c1	·	·	–	·	·	·
Cc1ccc2oc(-c3ccc(NC(=O)CC(C)C)cc3)nc2c1	–	1.1µM	–	–	0.28µM	?
O=C(O)c1ccc(NC(=O)c2cc(-c3ccco3)nc3ccccc23)cc1	·	·	7.94µM	·	·	·
COC(=O)c1ccccc1NC(=O)C1CCCN(c2nnc(-n3cccc3)s2)C1 (centres undefined)	21µM	–	–	16µM	–	?
CSc1ccc(C(=O)C2CCCN(C(=O)CCn3cncn3)C2)cc1 (centres undefined)	–	–	–	–	–	–
O=C(NCCc1ccc(Cl)cc1)Nc1ccc(F)cc1	?	–[10 µM]	–	?	–	–
Cc1cc(C(=O)Nc2c(C)n(C)n(-c3ccccc3)c2=O)c2ccccc2n1	–	–	–	–	–	–
COCC(=O)N(C)C[C@@H]1Oc2cc(Br)ccc2S(=O)(=O)N([C@H](C)CO)C[C@H]1C	–	·	–	–	·	·
O=C(Nc1ccc(C2=NCCN2)cc1)c1ccc(C(=O)Nc2ccc(C3=NCCN3)cc2)c(Cl)c1	5.2µM	–	–	7.3µM	–	–
O=C(C1CC(=O)N(c2n[nH]c3ccccc23)C1)N1CCc2c([nH]c3ccccc23)C1 (centres undefined)	·	·	–	·	·	·
Cc1cc2occ(CC(=O)Nc3nnc(C4CC4)s3)c2cc1C	–	–	–	–	–	–
O=C(c1ccn[nH]1)N1CCC(c2nc(CCOCC3CC3)no2)C1 (centres undefined)	·	·	–	·	·	·
COc1ccc(OC)c(-c2csc(NC(=O)C3c4ccccc4Oc4ccccc43)n2)c1	–	–	–	–	–	–
Cc1cccc(NC(=O)C2C3C=CC(C4CC34)C2C(=O)O)c1 (centres undefined)	?	–	–	?	?	–
COc1cccc2cc(C(C)N(CCCN3CCOCC3)C(=S)Nc3ccc(C)cc3)oc12 (centres undefined)	–	–[10 µM]	–	–	–	–
O=C(Cc1c(F)cccc1Cl)N1CCN(S(=O)(=O)c2cccs2)CC1	–	·	–	–	·	–
O=C(Nc1ccc(Cl)cc1)c1nc[nH]c1C(=O)Nc1ccccc1F	14.6µM	·	–	?	·	·
O=Cc1ccccc1OCc1ccc2c(c1)OCO2	2.9µM	–	–	5.2µM	–	?
SMILES	DT40 TDP1 no CPT	Gal4-VP16 FLuc	12-LOX inh	TDP1 cell CPT	RORgamma inh	ELG1 DNA repair
CC(=O)c1cccc(NC(=O)c2cc(-c3ccco3)nc3ccccc23)c1	18.4µM	–	28.2µM	13µM	–	?
O=C(CSc1nnc(-c2cc3ccccc3cc2O)n1Cc1ccco1)c1ccc(F)cc1	16µM	14µM	–	13µM	–	?
O=C(COC(=O)/C=C/c1cccs1)Nc1cccc(S(=O)(=O)N2CCCC2)c1	23µM	–	–	13µM	?	–
O=S1(=O)C[C@H](N2CCN(c3ncccn3)CC2)[C@@H](S(=O)(=O)c2ccc(F)cc2)C1	·	·	–	·	·	·
CC(=O)Nc1ccc(NC(=S)NC(NC(=O)c2ccc(C)cc2)C(Cl)(Cl)Cl)cc1 (centres undefined)	·	·	32µM	·	·	·
CC1(C)OCC(CSC2=C(SCC3COC(C)(C)O3)C(=O)c3ncccc3C2=O)O1 (centres undefined)	·	16µM	·	·	11µM	·
CN(C)c1nc(N)nc(CSc2ccccc2Cl)n1	·	·	–	·	·	·
COc1ccccc1C(=O)Nc1ccc2oc(-c3ccc4ccccc4c3)nc2c1	·	·	–	·	·	·
O=C(NCc1ccccc1)C(CCc1ccccc1)n1c(=O)c(-c2ccccc2)nc2ccccc21 (centres undefined)	2.3µM	·	–	–	·	·
Cn1c(=O)c2c(nc(Br)n2CCc2ccccc2)n(C)c1=O	?	–	–	?	–	?
Oc1ccc(C2Nc3cccc4cccc(c34)N2)c(O)c1	26µM	–	–	4.1µM	?	–
Cc1ccccc1-n1c([C@@H]2C[C@H]2c2ccccc2)n[nH]c1=S	–	?	–	–	5µM	–
COc1ccc2cc(C(=O)N3CCN(Cc4ccc5c(c4)OCO5)CC3)[nH]c2c1	–	–	–	–	–	–
COCCn1c(N(C)C)nc2c1c(=O)[nH]c(=O)n2C	·	·	–	·	·	·
O=C(CSc1cccc[n+]1[O-])CSc1cccc[n+]1[O-]	9.2µM	?	–	1.03µM	3.98µM	–
COc1ccccc1CNc1nc(-c2ccccc2OC)nc2ccccc12	20.6µM	?	–	18.4µM	?	·
Cc1ccc(N(C)S(=O)(=O)c2cccc(C(=O)OCC(=O)c3c(N)n(C)c(=O)n(C)c3=O)c2)cc1	18µM	·	–	?	·	16µM
Cc1cccc(NC(=O)c2cccc(Cn3cc(Br)c([N+](=O)[O-])n3)c2)c1C	21µM	–	–	?	?	?
CC(C)CCNC(=O)C(c1ccc(O)cc1)N(Cc1cccs1)C(=O)C1COc2ccccc2O1 (centres undefined)	16µM	–	–	23µM	–[10 µM]	21µM
O=C(C1CC1)N1N=C(c2cccc(Br)c2)CC1(O)C(F)(F)F (centres undefined)	?	–	–	?	–	–
CCOc1ccc(C(=O)Nc2c(C(=O)Nc3ccccc3F)oc3ccccc23)cc1OCC	–	·	–	–	·	·
CCn1cc(C(=O)NC2CC3CCC2C3)c(=O)c2ccc(C)nc21 (centres undefined)	·	–	·	·	–	–
Cc1nnc(NC(=O)CSc2nccn2-c2cccc(Cl)c2)s1	–	·	–	–	·	·
